Screening data deposited in PubChem by The Scripps Research Institute Molecular Screening Center.
LRH-1 inv ag: inverse agonists of human LRH-1 (NR5A2). HEK293T StAR-luciferase reporter, LRH-1 transfected, 24 h. inhibition, % at 3.6 µM. actives 0.13% (n = 360,000). AID 602396;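 active = inhibition above the mean inhibition of all tested compounds plus 3 SD, cut at about 73% in these data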
NR2F2 inh: NR2F2 (human) inhibition, primary screen | P24468 | actives 0.7% (n = 370,000) | inhibition, % at 8.6 µM | HEK293T NGFI-A luciferase reporter, luminescence;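 active = inhibition above a per-plate cutoff, mean inhibition of test wells between control levels plus 3 SD, cut at about 38% in these data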;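 note: cells cotransfected with COUP-TFII expression vector driving the NGFI-A reporter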
Target sequence (P24468 whole entry, looked up): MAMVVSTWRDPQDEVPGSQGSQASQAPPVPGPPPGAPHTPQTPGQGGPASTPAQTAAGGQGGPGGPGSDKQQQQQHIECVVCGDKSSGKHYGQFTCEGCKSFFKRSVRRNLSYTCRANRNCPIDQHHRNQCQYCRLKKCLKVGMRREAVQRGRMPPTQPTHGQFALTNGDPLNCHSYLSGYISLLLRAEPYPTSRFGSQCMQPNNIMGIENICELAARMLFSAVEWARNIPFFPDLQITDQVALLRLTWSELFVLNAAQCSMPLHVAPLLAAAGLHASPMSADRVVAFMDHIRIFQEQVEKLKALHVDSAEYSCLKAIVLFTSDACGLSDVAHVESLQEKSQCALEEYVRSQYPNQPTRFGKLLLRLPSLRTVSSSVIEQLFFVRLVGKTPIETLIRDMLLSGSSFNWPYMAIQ
SRC1 inh: human NCOA1 inhibition | Q15788 | HEK293 GAL4-SRC1 luciferase reporter, luminescence | inhibition, % at 3.6 µM | actives 0.12% (n = 360,000);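 active = inhibition above the campaign mean plus 3 SD, with each screening campaign given its own cutoff, cut at about 60% in these data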
NCOA2 inhibitor: inhibits human steroid receptor coactivator 2. Q15596. HEK293 GAL4-SRC2 luciferase reporter, luminescence. inhibition, % at 9 µM. actives 0.17% (n = 370,000). AID 651957;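 active = inhibition above the mean inhibition of all tested compounds plus 3 SD, set per campaign, cut at about 52% in these data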
SRC3 inh: inhibits human SRC3 coactivator. HEK293 GAL4-SRC3 luciferase reporter, luminescence. inhibition, % at 3.6 µM. actives 0.17% (n = 360,000). AID 588352;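 active = inhibition above a per-campaign cutoff, the mean of all compounds plus 3 SD, cut at about 60% in these data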;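 note: higher means less SRC3-driven luciferase light from the GAL4 reporter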
VP16 Luc counter: counter-screen for COUP-TFII antagonists: inhibitors of VP16 | shares compounds with NR2F2 inh | HEK293 Gal4-VP16 luciferase reporter, luminescence | inhibition, % at 8.5 µM | actives 25% (n = 2,500); in the data active = inhibition above about 13%
COUP-TFII conf: confirmation of human COUP-TFII (NR2F2) inhibitors | shares compounds with NR2F2 inh | HEK293 NGFI-A luciferase reporter, luminescence | inhibition, % at 8.5 µM | actives 45% (n = 2,500);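 active = mean inhibition over three repeats above a set limit taken from the earlier primary screen, cut at about 38% in these data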
Hits are given with their value; n = inactive; x = no result shown. Most compounds without a hit are left out; they make up all but 0.83% or so of the library.

SMILES	LRH-1 inv ag	NR2F2 inh	SRC1 inh	NCOA2 inhibitor	SRC3 inh	VP16 Luc counter	COUP-TFII conf
COC(=O)[C@]12C[C@H](CC(=O)NCCCN3CCCC3=O)C(=O)N(CCC3=CCCCC3)C1=C[C@H](C1CCCC1)O[C@@H]2C	x	n	x	n	x	x	x
c1ccc2c(c1)Nc1ccncc1S2	n	38	n	n	n	n	n
CC(C)C[C@@H]1COc2cccc(N3CCSCC3)c2S(=O)(=O)N1C	x	n	x	n	x	x	x
O=C(C(=O)N1CCC(CNC(=O)c2cccs2)CC1)c1cc2ccccc2o1	x	n	x	n	x	x	x
COc1cc(/C=C/C(=O)c2ccc3c(c2)OCCO3)cc(Br)c1OCC(=O)N(C)C	n	38	n	55	n	31	n
O=C(NCc1ccco1)C1CCCN(S(=O)(=O)c2ccccc2[N+](=O)[O-])C1 (stereo unspecified)	x	n	x	n	x	x	x
COc1ccc(NC(=O)C2Cc3c(-c4cccc(C(C)=O)c4)ccnc3O2)cc1OC (stereo unspecified)	n	75	n	n	n	n	49
Cn1nc(CC(=O)Nc2ccc(N3CCN(C(=O)OC(C)(C)C)CC3)cc2)c2ccccc2c1=O	n	53	n	n	n	n	64
CC(Sc1nnc2c(n1)[nH]c1ccccc12)C(=O)N(C)C1CCCCC1 (stereo unspecified)	n	43.6	n	n	n	n	n
Cc1ccc(NC(=O)C2CCN(c3ncnc4sc(C)c(C)c34)CC2)cc1S(=O)(=O)N(C)C	n	48	n	n	n	n	n
O=C(O)c1ccc2nc(-c3ccccc3)sc2c1	n	n	n	n	n	x	x
COc1ccc(C(=O)CSc2nnc(Cn3cnc4ccccc43)o2)cc1	n	60.1	n	n	n	n	40.5
CC(=O)N(CCc1ccccc1)c1ccc2c(c1)C1CC2CCN1C(=O)OCc1ccccc1 (stereo unspecified)	n	37.9	n	n	n	n	n
O=C(NCCc1c[nH]c2ccccc12)c1ccc(Sc2ccccc2Cl)c([N+](=O)[O-])c1	x	n	x	n	x	x	x
Cc1cc(CN(C)C(=O)c2cc(COc3ccc4ncccc4c3)on2)on1	n	55	n	n	n	n	43
CC(C)CC(=O)N1CCc2cc(S(=O)(=O)N(C)Cc3ccco3)ccc21	x	n	x	n	x	x	x
Cc1ccc(-c2csc(NC(=O)C3CCN(S(=O)(=O)c4cccs4)CC3)n2)cc1	n	69	n	n	n	n	50
COc1ccc(N2C[C@@]3(O)CC[C@@H](O)[C@@H](OC)[C@@H]3[C@@](C)(O)[C@@H]2CC=C(C)C)cc1	x	n	x	n	x	x	x
O=C(NCc1ccc(F)c(F)c1)c1cccc2c(-c3cccnc3)coc12	n	n	n	n	n	x	x
Cn1c(Cc2cccs2)nnc1SCC(=O)Nc1ccc2cn[nH]c2c1	x	42	x	n	x	n	n
O=C(CSc1nnc(-c2ccccc2)n1-c1ccc(Cl)cc1)c1ccccc1Br	x	n	x	n	x	x	x
CCCCCCCCN1C(=O)[C@@H](CC(=O)NCCC(C)C)C[C@@]2(C(=O)OC)C1=C[C@H](C(C)C)O[C@@H]2C1CC1	x	n	x	n	x	x	x
COc1cccc(-c2nnc3sc(-c4ccccn4)nn23)c1	n	n	n	n	n	x	x
Cc1n[nH]c(C)c1S(=O)(=O)NC(C)Cc1ccccn1 (stereo unspecified)	x	n	x	n	x	x	x
O=C(C1CCC(CNS(=O)(=O)c2cccs2)CC1)N1CCCCC1 (stereo unspecified)	n	n	n	n	n	x	x
SMILES	LRH-1 inv ag	NR2F2 inh	SRC1 inh	NCOA2 inhibitor	SRC3 inh	VP16 Luc counter	COUP-TFII conf
COC(=O)C1=C(C)N(C)C(=NCc2ccc(OC)cc2)NC1c1cccc(Cl)c1 (stereo unspecified)	x	n	x	n	x	x	x
CCN(CC)c1ccc(Nc2nc(N3CCOCC3)c3ccccc3n2)cc1	n	59.7	n	n	n	n	43.0
CCOC(=O)c1cc2c(C)n(-c3ccc(C)cc3)c(C)c2ccc1=O	n	41	n	n	n	n	n
CCOC(=O)c1cccc(NC(=O)CN(C)S(=O)(=O)c2ccc(F)cc2)c1	x	n	x	n	x	x	x
NCCCNc1nc(N)c([N+](=O)[O-])c(NC2CCCCC2)n1	n	41	n	n	n	n	n
Cc1ccc(NC(=O)O/N=C/c2c(C)nn(C(C)(C)C)c2C)cc1Cl	88	100	91	95	92	93	110
Cc1cccc(NC(=O)CSc2nc3ccccc3c(=O)n2C)c1	n	40.8	n	n	n	n	n
CC(=O)N1C[C@@H](CO)[C@@H](N(C)C(=O)Nc2cccc3ccccc23)C[C@H]1c1ccccc1	x	n	x	n	x	x	x
Cc1cccc(N2CCN(C(=O)C3CCC(CNS(=O)(=O)c4cccs4)CC3)CC2)c1C (stereo unspecified)	n	51.1	n	n	n	n	n
CCOC(=O)C(NC(=O)c1ccccc1)(Nc1cccc(C)n1)C(F)(F)F (stereo unspecified)	n	39.5	n	n	n	n	n
COc1ccc([C@H]2CC(=O)C=C(c3cc(Cl)ccc3C)C2)cc1	n	n	n	n	n	x	x
CCOCCCNC(=O)C1CCN(S(=O)(=O)c2cc3c(cc2Br)CCN3C(=O)CC)CC1	x	n	x	n	x	x	x
O=C(NCc1ccccc1)[C@H]1CCCN1C(=O)[C@H]1CCCN1C(=O)c1ccccc1C(F)(F)F	x	n	x	n	x	x	x
O=C(Nc1ccc2ncccc2c1)c1cc(-c2ccc(Cl)cc2)nc2ccccc12	x	n	x	n	x	x	x
CCC(=O)Nc1nc(-c2ccc3c(c2)CC(C)N3S(C)(=O)=O)cs1 (stereo unspecified)	n	n	n	n	n	x	x
CN(C)c1ccc(Nc2nc(N)c3ccccc3n2)cc1	n	n	n	n	n	x	x
O=c1c2ccccc2nc2n1C(CSCc1ccc(Cl)cc1)CS2 (stereo unspecified)	n	42.4	n	n	n	n	n
CCC(C)[C@H](NC(=O)[C@H](Cc1ccccc1)NC(=O)OC(C)(C)C)C(=O)NCc1ccccc1Br (stereo partly specified)	x	n	x	n	x	x	x
Cc1cccc(C)c1NC(=O)[C@H]1CC(=O)O[C@@H]1c1ccccc1	x	n	x	n	x	x	x
O=C(Nc1ccc(OCc2ccccc2Cl)cc1)c1cccnc1	n	38	n	67	n	n	n
CCOCCOC(=O)c1[nH]c2c(c1C)C(=O)CC(c1ccc(OC)c(OC)c1)C2 (stereo unspecified)	n	46	n	n	n	n	n
Cc1ccc(C(=O)Nc2cnc3ccccc3c2)cc1	n	71	n	72	n	24	48
COC(=O)C1=C(C(=O)OC)[C@]2([C@@H]3CCCCN[C@@H](Cc4ccccc4)C(=O)N3Cc3ccccc3)C=C[C@H]1O2	n	n	n	n	n	x	x
CCOc1ccc(-c2nnn(CC(=O)NCc3ccco3)n2)cc1	n	n	n	n	n	x	x
O=C(COC(=O)c1ccc2ccccc2n1)Nc1cccc(S(=O)(=O)NC2=NCCCCC2)c1	n	n	n	n	n	x	x
O=C(O)c1ccc(NC2=C/C(=N/S(=O)(=O)c3cccs3)c3ccccc3C2=O)cc1	n	n	n	n	n	x	x
COc1ccc(/C=C/C(=O)Nc2ccccc2C(=O)O)cc1OC	n	60	n	n	n	n	n
O=S(=O)(c1ccc(CN2CCOCCOCCN(Cc3ccc(S(=O)(=O)C(F)(F)F)cc3)CCOCC2)cc1)C(F)(F)F	x	62	x	x	x	n	n
